Assays:
Assay in all cases: pooled miR-30 sensor sort-seq; sequence = guide strand
Settings in all cases: shRNA
[1] = target: SPOCK1
[2] = target: SPRR2B
[3] = target: SPSB2
[4] = target: SPOPL
[5] = target: SRSF11
[6] = target: SSR4
[7] = target: ST6GAL2
[8] = target: STK32B
[9] = target: STMN2
[10] = target: STRA6
[11] = target: STRADB
[12] = target: STX12
[13] = target: SULT1A2
[14] = target: SUN1
[15] = target: SURF1
[16] = target: SULT6B1

Sequence: TTCATATTCTAGGTCATCCAGC
- sensor-assay potency score (higher = more potent) [1]: -0.469

Sequence: TGAAGCTCTGGGAACTGACAAA
- sensor-assay potency score (higher = more potent) [2]: -1.43

Sequence: TTGTGGCGCACACACAGGCGGC
- sensor-assay potency score (higher = more potent) [3]: -1.68

Sequence: TAAAAACTGGAGATCGAGCTGC
- sensor-assay potency score (higher = more potent) [4]: 0.265

Sequence: TTGCTATCAGGGAACATCATGG
- sensor-assay potency score (higher = more potent) [2]: -0.524

Sequence: TAAGGGGAAAGAAGCTCCCTAT
- sensor-assay potency score (higher = more potent) [2]: -0.405

Sequence: TTGATTTCCGCAGAGCTTGGGT
- sensor-assay potency score (higher = more potent) [3]: -0.0773

Sequence: TTAGAAAGGAAACCTTTTGCTA
- sensor-assay potency score (higher = more potent) [2]: -0.743

Sequence: TCTTTCTGCTGAAGCTCTGGGA
- sensor-assay potency score (higher = more potent) [2]: -0.772

Sequence: TCTCTCTGGCACCTCCAGCTGC
- sensor-assay potency score (higher = more potent) [3]: -1.35

Sequence: ATGTTCTCTGAACAGTCTTTGG
- sensor-assay potency score (higher = more potent) [3]: -1.78

Sequence: TACTACTTTAACCTGTGTGTAA
- sensor-assay potency score (higher = more potent) [4]: -0.323

Sequence: TCTGGGAACTGACAAAGCCAAG
- sensor-assay potency score (higher = more potent) [2]: -1.68

Sequence: TTCCCAGGCACACAGCTGCAGC
- sensor-assay potency score (higher = more potent) [2]: -1.61

Sequence: TTTGTCTTTATCTTTCTTCTTC
- sensor-assay potency score (higher = more potent) [5]: 0.407

Sequence: TTCTTTACTAGAGGTATCCGAT
- sensor-assay potency score (higher = more potent) [5]: -0.524

Sequence: TGACTGTAAACAGAGGCGGGAT
- sensor-assay potency score (higher = more potent) [6]: -0.672

Sequence: TAACCTCATAGGTGCCTGCGTG
- sensor-assay potency score (higher = more potent) [6]: -0.73

Sequence: TACACGTGCACCTCTCTGCACA
- sensor-assay potency score (higher = more potent) [7]: -0.913

Sequence: TTAATGATGCGTATGGTGGTTT
- sensor-assay potency score (higher = more potent) [7]: -0.296

Sequence: TTCTTGAACACCGCGTCCCAGT
- sensor-assay potency score (higher = more potent) [8]: -0.825

Sequence: TTGTCTGGCTTGATGTCTCTGT
- sensor-assay potency score (higher = more potent) [8]: 0.0607

Sequence: TTCTGCTCCTTTCACTACCGTC
- sensor-assay potency score (higher = more potent) [8]: -0.907

Sequence: TTTCTTCTGGATCTCCTCCAGG
- sensor-assay potency score (higher = more potent) [9]: -0.912

Sequence: TAGGCACTGAAGCTCATCCAAC
- sensor-assay potency score (higher = more potent) [10]: -1.34

Sequence: TAATAGCAGCTAGATTAGCCTC
- sensor-assay potency score (higher = more potent) [9]: -0.915

Sequence: TGTAATGTGAACATGTCCGTGT
- sensor-assay potency score (higher = more potent) [8]: 1.03

Sequence: TGTAGCTGAAAGCACCAGCTTC
- sensor-assay potency score (higher = more potent) [10]: -0.655

Sequence: TTCTTCTTTCCTCTGCAGCCTC
- sensor-assay potency score (higher = more potent) [9]: -0.81

Sequence: TTCTACTTGGAGCTCATAGTGA
- sensor-assay potency score (higher = more potent) [11]: -0.852

Sequence: TGAGATGTAGCACACTTCCAGA
- sensor-assay potency score (higher = more potent) [10]: -1.21

Sequence: TCAATCTTCAAGAAGTTTCGGT
- sensor-assay potency score (higher = more potent) [10]: 0.639

Sequence: TTGATTTGCTTCACTTCCATAT
- sensor-assay potency score (higher = more potent) [9]: -0.805

Sequence: TAGTGTCTCGCTTCTGCACGAT
- sensor-assay potency score (higher = more potent) [8]: -0.331

Sequence: TTTGCTTCACTTCCATATCATC
- sensor-assay potency score (higher = more potent) [9]: -1.64

Sequence: TTTCGGTACGTGTAGTAGCCGG
- sensor-assay potency score (higher = more potent) [10]: -0.648

Sequence: TCTGACTTCACATTATACCCAT
- sensor-assay potency score (higher = more potent) [11]: 0.302

Sequence: TAGTACTTGTAGATCTTGGGCA
- sensor-assay potency score (higher = more potent) [10]: 0.389

Sequence: TTGGAGGTGTGGTAGCTGCTTC
- sensor-assay potency score (higher = more potent) [10]: -0.709

Sequence: TTCCTCAGAGTAGCTGCTCTGC
- sensor-assay potency score (higher = more potent) [10]: -1.09

Sequence: AACATGTCCGTGTTCATCCAGC
- sensor-assay potency score (higher = more potent) [8]: -0.285

Sequence: TTTGCCAATCGCTTCTTCTTTT
- sensor-assay potency score (higher = more potent) [8]: -0.852

Sequence: TTGCATGATCTGCAGCTCCCGG
- sensor-assay potency score (higher = more potent) [8]: -1.07

Sequence: TTTCTTAGTGTCTCGCTTCTGC
- sensor-assay potency score (higher = more potent) [8]: 0.225

Sequence: TTCTGAAGGACTTCTCGCTCGT
- sensor-assay potency score (higher = more potent) [9]: 0.283

Sequence: TTCACTTCCATATCATCGTAAG
- sensor-assay potency score (higher = more potent) [9]: -0.831

Sequence: TTGGATTCTAGAATCATCTCTT
- sensor-assay potency score (higher = more potent) [8]: 0.951

Sequence: TTCTTCATTGCAGTTTTCCAGA
- sensor-assay potency score (higher = more potent) [11]: -0.72

Sequence: TTTTCCTCCGCCATCTTGCTGA
- sensor-assay potency score (higher = more potent) [9]: -0.369

Sequence: TTTCTTTCTCCAGAACCCCTGC
- sensor-assay potency score (higher = more potent) [10]: -0.557

Sequence: ATCATCGTAAGTATAGATGTTG
- sensor-assay potency score (higher = more potent) [9]: -0.449

Sequence: AACAGTCCCAGTATCTTCCAGG
- sensor-assay potency score (higher = more potent) [10]: -0.995

Sequence: TTCGGTACGTGTAGTAGCCGGG
- sensor-assay potency score (higher = more potent) [10]: -0.203

Sequence: TAGATGCAGTGTCTCAAGCAGA
- sensor-assay potency score (higher = more potent) [10]: -0.804

Sequence: TTCACTACCGTCGCTATGTTGA
- sensor-assay potency score (higher = more potent) [8]: -0.4

Sequence: TAATGTGAACATGTCCGTGTTC
- sensor-assay potency score (higher = more potent) [8]: -0.137

Sequence: TAAGTATAGATGTTGATGTTGC
- sensor-assay potency score (higher = more potent) [9]: -0.111

Sequence: TTCCATTTTCAGGATCAGCTTT
- sensor-assay potency score (higher = more potent) [9]: -0.67

Sequence: TTGGAGAAGCTAAAGTTCGTGG
- sensor-assay potency score (higher = more potent) [9]: -0.769

Sequence: ATCTTGTTGCAAACAGAGCTGT
- sensor-assay potency score (higher = more potent) [11]: -0.583

Sequence: TTGTGGAGTGTTGTAACTGTTG
- sensor-assay potency score (higher = more potent) [12]: -1.19

Sequence: TTTAATAAGTTCCAAATCCTGC
- sensor-assay potency score (higher = more potent) [12]: -0.773

Sequence: TGTGTTTTTCAGAGTCTCCATC
- sensor-assay potency score (higher = more potent) [13]: -0.796

Sequence: TTATTCTGGAGCCTCTTGGTCA
- sensor-assay potency score (higher = more potent) [13]: -0.61

Sequence: TTTATTCTGGAGCCTCTTGGTC
- sensor-assay potency score (higher = more potent) [13]: -0.833

Sequence: TCCAGCCATGAACTTCTCCAGG
- sensor-assay potency score (higher = more potent) [13]: -1.76

Sequence: TTTTCTAATCCATAGACGGCGA
- sensor-assay potency score (higher = more potent) [14]: -0.893

Sequence: TACCAGTAGCACATGATCCAGC
- sensor-assay potency score (higher = more potent) [15]: -0.00567

Sequence: TGGAATATCGGGGACATCGTTG
- sensor-assay potency score (higher = more potent) [16]: -1.15

Sequence: TTCAGGATTCACTTTCTTCCTG
- sensor-assay potency score (higher = more potent) [15]: -0.13

Sequence: TATTAATTCACTGACAATGTGG
- sensor-assay potency score (higher = more potent) [16]: -0.366

Sequence: TTTTGGTTTCGTAAGTTTCAGA
- sensor-assay potency score (higher = more potent) [14]: -0.848

Sequence: TTGTTTGTGCTTCTGCGCTGTT
- sensor-assay potency score (higher = more potent) [14]: -0.561

Sequence: TCTTGCACGTGCTGGTACCAGG
- sensor-assay potency score (higher = more potent) [13]: -1.6

Sequence: TAGGAAACCGCCACATCCTTTG
- sensor-assay potency score (higher = more potent) [13]: -0.928

Sequence: TGTCCTTTCATGAACTGTCTGA
- sensor-assay potency score (higher = more potent) [16]: 0.266

Sequence: TCAGGATTCACTTTCTTCCTGG
- sensor-assay potency score (higher = more potent) [15]: 0.148

Sequence: TAGGAATTTCTTAAACCACAGG
- sensor-assay potency score (higher = more potent) [15]: -0.992

Sequence: TTGGAAAGCTGTGTCGTCGGGT
- sensor-assay potency score (higher = more potent) [14]: 0.562

Sequence: TGGTCCATGAACTCCCGGCGGA
- sensor-assay potency score (higher = more potent) [13]: -1.53

Sequence: ACCCATAGGACACTTCTCCAGC
- sensor-assay potency score (higher = more potent) [13]: -2.4

Sequence: TACTGCTGTATCTTTAGGGTTT
- sensor-assay potency score (higher = more potent) [16]: -0.446

Sequence: TTGTTGTTCTGGCCGCTCGGTT
- sensor-assay potency score (higher = more potent) [14]: -1.37

Sequence: TAATATGAACTTAACATTGTCG
- sensor-assay potency score (higher = more potent) [16]: 0.349

Sequence: TTTTTCAGAGTCTCCATCCCTG
- sensor-assay potency score (higher = more potent) [13]: -0.0359

Sequence: TAATTTGTCATAGTGGAGGTGA
- sensor-assay potency score (higher = more potent) [16]: 0.271

Sequence: TAGAATAAACTCTCGACACGGG
- sensor-assay potency score (higher = more potent) [14]: -0.0133

Sequence: TTATTCTCGAAGATAGACCCAG
- sensor-assay potency score (higher = more potent) [16]: -0.349

Sequence: TATGAACTTAACATTGTCGCCA
- sensor-assay potency score (higher = more potent) [16]: 0.543

Sequence: TGAACTTAACATTGTCGCCATC
- sensor-assay potency score (higher = more potent) [16]: -1.22

Reference: the OligoGym collection
